# Assay outcomes as filed in PubChem.
# HSF1 inhib: HSF1 inhibitors in luciferase reporter cells, primary screen, cell-based, NIH3T3, luminescence | NIH3T3-HGL HSE-luciferase, MG132-induced, luminescence 8 h; hits give low values | AID 2098, 2009 | hit rate 0.77% among 300,000 | activity change, negative = inhibition, % at 7.5 µM (by protocol);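 active = more than half of replicate wells show activity change below -50%, luminescence cut by over half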;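 note: luciferase reports HSF-1 transcriptional activity via heat shock element; 0% = median of DMSO wells and -100% = zero luminescence signal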
# HSF-1 act: HSF-1 activators, primary screen, NIH3T3-HGL cells, MG132 stress, luminescence, single point. NIH3T3-HGL HSF-1 luciferase reporter, 8 h; 100% = twice DMSO control signal. hit rate 1.7% among 300,000. activation, % at 9 µM;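 active = mean replicate activation of at least 50% with a set share of replicates each reaching 50%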;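 note: 0% = median of the neutral control wells and 100% = twice that signal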
# DYRK1A inh: rat Dyrk1A kinase inhibitors, primary screen, biochemical, single point, plate reader; Dual specificity tyrosine-phosphorylation-regulated kinase 1A (Rattus norvegicus), Q63470; ADP-Glo luminescence, NFATc1 peptide; inhibition, % at 12.5 µM; hit rate 0.43% among 310,000; in the data active = inhibition above about 50%;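 note: plate controls were vehicle with enzyme for no effect and no enzyme for full effect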
# NPR2 activator: human GC-B receptor activators, primary screen, HEK293 GC-B cells, cGMP TR-FRET, EC30 CNP. Atrial natriuretic peptide receptor 2 (Homo sapiens), P20594. AID 1920062, 2024. activation, % at 10 µM. 0% at EC30 CNP, 100% saturating CNP. hit rate 0.11% among 370,000;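 active = activation at 10 µM reaching about 35% in either raw or pattern-adjusted values, limit read from the data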
# GC-A act: GC-A stimulated cGMP production enhancers – HEK293 GC-A cells, cGMP TR-FRET, EC30 ANP, primary screen | Atrial natriuretic peptide receptor 1 (Homo sapiens), P16066 | 0% at EC30 ANP, 100% saturating ANP | activation, % at 10 µM | hit rate 0.14% among 370,000 | AID 1671463, 2021; in the data active = activation above about 40%
# aDG glyco act: activators of alpha-DG glycosylation, primary screen, uHTS, Pro5-aDG cells, AlphaScreen; alpha-DG glycosylation AlphaScreen (IIH6); 0% Pro5, 100% B10-LARGE cell signal; activation, % at 10 µM; hit rate 0.22% among 360,000;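 active = activation of at least 8% versus controls, or a plate z-score of at least 8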;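 note: Pro5 are CHO cells carrying HIG-tagged alpha-DG that lacks glycosylation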
# Starred values were filed as active, the others as inactive; nt = no result given. Only some compounds are listed: those with a hit (about 2.5% of all), similar ones and a draw of the others.
SMILES,HSF1 inhib,HSF-1 act,DYRK1A inh,NPR2 activator,GC-A act,aDG glyco act
Cc1ccc(S(=O)(=O)c2nnn3c2nc(N2CCOCC2)c2ccccc23)cc1,-1.3,4.5,-10.2,37.7*,34.5,0.0
CCOc1ccc(NC(=O)CN(C)C(=O)CN2C(=O)C3CC=CCC3C2=O)cc1OCC (stereo unspecified),-2.9,-2.3,-4.6,-4.0,3.3,-0.4
CC(C)CC(C(=O)Nc1ccc2c(c1)OCCO2)N1C(=O)c2ccccc2C1=O (stereo unspecified),nt,nt,1.3,2.1,1.6,0.1
CCOC(=O)[C@H]1[C@H]2COc3ccc(OC)cc3[C@@H]2N2C(=O)c3ccc(Cl)cc3NC(=O)[C@@]12C,nt,nt,-0.8,-1.2,1.7,-0.1
CNC1CCc2cc(OC)c(OC)c(OC)c2-c2ccc(SC)c(=O)cc21 (stereo unspecified),44.7,44.7,9.8,-1.6,-7.1,0.0
Cn1cc(NC(=O)OCc2ccc(Cl)cc2)c(C(F)(F)F)n1,38.1,56.3*,-6.5,2.6,-2.6,-0.3
Cc1cccc2c1N(CCOc1ccccc1Cl)C(=O)C2=O,-6.9,-23.2,-3.0,-1.6,-2.5,0.0
CN(C)c1ccc(/C=N\Nc2nc(-c3ccccc3)cc(=O)[nH]2)cc1,-73.0*,-79.1,nt,-0.8,5.1,0.0
Cc1ccc(S(=O)(=O)Nc2cccc3ncccc23)cc1,1.4,4.5,4.6,-3.2,-0.5,-0.1
COc1ccc(-c2csc(NC3OC(=O)c4c3ccc(OC)c4OC)n2)cc1OC (stereo unspecified),43.2,60.0*,-7.2,8.0,7.7,0.6
CCN(c1nc(C)cc(OC)n1)S(=O)(=O)c1ccccc1,4.8,42.7,-7.6,-6.5,-12.4,0.0
CCOc1cc(/C=C2/C(=O)ON=C2C)ccc1OCc1ccccc1F,7.8,6.9,1.1,39.7*,42.7*,0.4
Clc1cccc(N/N=C(\Cc2nc3ccccc3[nH]2)c2ccccc2)c1,19.4,69.6*,13.2,-6.2,0.4,0.4
COc1ccc(-c2cnnc(N/N=C/c3ccc(O)c(OC)c3)n2)cc1,6.5,22.5,20.2,-1.4,8.8,-0.4
O=C(Nc1ccccc1)C1=C(c2ccccc2)S(=O)(=O)CCS1(=O)=O,-62.3*,-67.5,-0.1,9.5,10.4,-1.0
N#Cc1cn(CCOC(=O)c2cccc(C(F)(F)F)c2)c(=O)[nH]c1=O,-0.6,-0.6,1.2,-6.4,-0.9,-0.4
OC(COc1ccc2cc(Br)ccc2c1)CN1CCN(c2ccccn2)CC1 (stereo unspecified),-4.4,14.0,-6.3,2.6,0.7,0.9
CCc1cccc(NS(=O)(=O)c2ccc3c(c2)NC(=O)C(C)S3)c1 (stereo unspecified),34.8,77.0*,5.5,-4.5,-4.7,0.8
Cc1onc(-c2ccccc2)c1NC(=O)N(CCC#N)Cc1ccccc1,9.0,58.3*,nt,1.1,7.5,-0.1
Cc1ccc(N(CC(=O)NCCc2ccc(F)cc2)S(=O)(=O)c2ccc(Cl)c([N+](=O)[O-])c2)c(C)c1,84.9,89.4*,-5.0,-14.6,-26.6,0.0
N#Cc1nc(-c2cccs2)oc1NCc1ccccc1,9.3,6.8,33.3,3.4,8.2,0.1
Cc1ccc2c(C(=O)CSc3ccccc3)c(C)[nH]c2c1,24.3,54.6*,-0.1,-0.5,1.4,0.1
Cc1ccc(SCc2c(C#N)c3ccccc3n2C)cc1,1.1,34.5,-7.3,-7.0,-5.5,0.1
Cc1ccc(C(=O)Cn2nnc3ccccc32)cc1C,30.0,58.5*,1.2,0.7,0.4,-0.1
COc1ccc(CNc2oc(-c3cccc4ccccc34)nc2P(=O)(OC)OC)cc1,3.1,16.8,3.0,-1.2,9.2,0.6
CCCCC(=O)Nc1ccc(S(=O)(=O)Nc2nccc(C)n2)cc1,-12.6,-9.9,-4.2,4.2,4.8,-0.1
